From PubChem BioAssay (NCATS)
Inconclusive results are not listed. Calls of active or inactive are those of the source. Unless noted, the call rests on the fitted dose curve; in most records, active means well fitted curve in the direction sought with a large enough effect; inconclusive means small, poorly fitted or top-dose-only effect, or another doubt; inactive means no such curve, though single readings can be large; an effect the other way counts as inactive or inconclusive.

Assays:
[1] = Inducers of the Endoplasmic Reticulum Stress Response (ERSR) in human glioma: Validation (AID 504836); further: 0% is about no effect
Summary of the method: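 Stably transfected U87-MG human glioma cells carrying a GRP78-based luminescent sensor were seeded at 1000 cells/well, pin-dosed with compounds and incubated 16 h. Luciferase reagent was then added, and end-point luminescence was read after 10 min at room temperature.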

[2] = qHTS for Inhibitors of the Functional Ribonucleoprotein Complex (vRNP) of Lassa (LASV) Arenavirus: LASV Primary Screen - GLuc reporter signal (AID 1347082; calls by dose curve; tested in HEK293 reporter line; further: series mostly up to about 57 µM; on the % scale 0 is the no-effect control and ±100 the full control effect; nearly all actives have a fitted effect of over 60% in size)
[3] = qHTS for Inhibitors of the Functional Ribonucleoprotein Complex (vRNP) of Lassa (LASV) Arenavirus: Viability assay - alamar blue signal for LASV Primary Screen (AID 1347083; calls by dose curve; tested in HEK293 reporter line; further: series mostly up to about 57 µM; on the % scale 0 is the no-effect control and ±100 the full control effect; nearly all actives have a fitted effect of over 80% in size)
[4] = qHTS for Inhibitors of the Functional Ribonucleoprotein Complex (vRNP) of Lymphocytic Choriomeningitis Arenaviruses (LCMV): Viability assay - alamar blue signal for LCMV Primary Screen (AID 1347085; calls by dose curve; tested in HEK293 reporter line; further: series mostly up to about 57 µM; on the % scale 0 is the no-effect control and ±100 the full control effect; nearly all actives have a fitted effect of over 80% in size)
[5] = molecular target: Nucleoprotein (Lymphocytic choriomeningitis virus (strain Armstrong)) (UniProt P09992); assay: qHTS for Inhibitors of the Functional Ribonucleoprotein Complex (vRNP) of Lymphocytic Choriomeningitis Arenaviruses (LCMV): LCMV Primary Screen - GLuc reporter signal (AID 1347086; calls by dose curve; further: series mostly up to about 57 µM; on the % scale 0 is the no-effect control and ±100 the full control effect; nearly all actives have a fitted effect of over 70% in size)
[6] = molecular target: Alpha-galactosidase (Coffea arabica) (UniProt Q42656); assay: Counterscreen for Glucocerebrosidase Inhibitors: qHTS Assay for Coffee Bean alpha-Galactosidase at pH 4.5 (AID 957);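 further: series mostly up to about 77 µM; plate controls were enzyme alone for no effect and no enzyme for full effect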
Summary of the method: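 AC50 values derive from Hill-equation modeling of concentration-response data, normalized to no-enzyme and full-activity controls. The pH 4.5 citrate assay used 2 nM coffee bean enzyme and 80 uM fluorogenic substrate for 20 min.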

[7] = molecular target: Alpha-galactosidase (Coffea arabica) (UniProt Q42656); assay: Counterscreen for Glucocerebrosidase Inhibitors: qHTS Assay for Coffee Bean alpha-Galactosidase at pH 5.9 (AID 998);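 further: plate controls were uninhibited enzyme for no effect and no-enzyme basal signal for full effect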
Summary of the method: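 Green coffee bean enzyme (2 nM final) was incubated with compounds (0.7 nM–77 uM) and 4-methylumbelliferyl alpha-D-galactopyranoside (80 uM) in citrate buffer pH 5.9, 20 min at room temperature. High-pH stop; fluorescence 365/440 nm; AC50 from Hill fits.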

[8] = molecular target: Ubiquitin carboxyl-terminal hydrolase 1 (Homo sapiens) (UniProt O94782); assay: Inhibitors of USP1/UAF1: Pilot qHTS (AID 504865);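 further: rhodamine fluorescence freed from ubiquitin-rhodamine substrate followed over time; top concentration of the series differs between compounds; on the % scale 0 is the no-effect control and ±100 the full control effect; nearly all actives have a fitted effect of over 35% in size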
Summary of the method: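 In 50mM HEPES pH 7.8 containing 0.5mM EDTA, 1mM TCEP, 0.1 mg/ml BSA and 0.01% Tween-20, 1nM USP1/UAF1 is exposed to compound for 15 min, then Ub-Rho (150nM final) is added and fluorescence is read over time.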

[9] = molecular target: Arylsulfatase A (Homo sapiens) (UniProt P15289); assay: qHTS screen for enhancers of Arylsulfatase A (ASA1): LOPAC Validation Assay (AID 720538); further: 0% is about no effect
Summary of the method: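 MLD patient fibroblasts (SV40, ASA-I179S), 1536-well; adhere 6 hrs; cpd 48h, 37 degree C, 5% CO2; pNCS 0.5mM final in lysis buffer, 14h RT; stop 1N NaOH final; fluor. Ex525/Em598.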

[10] = molecular target: Bile acid receptor (Homo sapiens) (UniProt Q96RI1); assay: qHTS assay for small molecule agonists of farnesoid X receptor signaling (AID 588527; calls by dose curve;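 further: series mostly up to about 77 µM; 0% = vehicle basal and 100% = reference agonist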); conditions: HEK293T FXR-UAS-bla, beta-lactamase ratio, 16 h; activation: active compounds read high
Summary of the method: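 Quantitative HTS used FXR-UAS-bla HEK293T cells with 16 h compound incubation at 37 C. EC50 values came from concentration-response curves normalized to chenodeoxycholic acid.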

Nucleoprotein (Lymphocytic choriomeningitis virus (strain Armstrong)), sequence (P09992 whole entry, looked up): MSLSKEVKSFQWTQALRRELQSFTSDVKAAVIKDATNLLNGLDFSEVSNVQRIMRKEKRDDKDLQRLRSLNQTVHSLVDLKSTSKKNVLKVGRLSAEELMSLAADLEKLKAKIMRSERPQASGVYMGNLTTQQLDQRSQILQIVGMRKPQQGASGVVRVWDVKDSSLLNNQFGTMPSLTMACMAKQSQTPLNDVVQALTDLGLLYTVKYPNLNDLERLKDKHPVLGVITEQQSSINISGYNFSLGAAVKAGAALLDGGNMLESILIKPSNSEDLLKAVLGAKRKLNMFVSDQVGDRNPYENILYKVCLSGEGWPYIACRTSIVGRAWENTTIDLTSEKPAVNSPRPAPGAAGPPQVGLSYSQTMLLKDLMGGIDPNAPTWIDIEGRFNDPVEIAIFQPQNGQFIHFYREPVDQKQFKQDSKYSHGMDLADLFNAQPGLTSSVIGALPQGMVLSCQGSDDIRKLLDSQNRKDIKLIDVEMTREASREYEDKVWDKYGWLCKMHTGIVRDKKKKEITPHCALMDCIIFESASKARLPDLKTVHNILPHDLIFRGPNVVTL
Alpha-galactosidase (Coffea arabica), sequence (Q42656 whole entry, looked up): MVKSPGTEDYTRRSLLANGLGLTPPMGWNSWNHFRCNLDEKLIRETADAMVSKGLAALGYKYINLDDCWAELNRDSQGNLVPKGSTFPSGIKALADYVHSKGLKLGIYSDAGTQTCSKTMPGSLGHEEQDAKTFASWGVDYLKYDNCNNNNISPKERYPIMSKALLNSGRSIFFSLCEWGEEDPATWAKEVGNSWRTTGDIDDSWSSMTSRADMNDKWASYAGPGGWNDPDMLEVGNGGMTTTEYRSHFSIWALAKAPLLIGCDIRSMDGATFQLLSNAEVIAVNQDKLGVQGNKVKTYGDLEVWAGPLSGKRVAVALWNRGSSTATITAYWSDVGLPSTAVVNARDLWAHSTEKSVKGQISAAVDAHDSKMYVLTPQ
Arylsulfatase A (Homo sapiens), sequence (P15289 whole entry, looked up): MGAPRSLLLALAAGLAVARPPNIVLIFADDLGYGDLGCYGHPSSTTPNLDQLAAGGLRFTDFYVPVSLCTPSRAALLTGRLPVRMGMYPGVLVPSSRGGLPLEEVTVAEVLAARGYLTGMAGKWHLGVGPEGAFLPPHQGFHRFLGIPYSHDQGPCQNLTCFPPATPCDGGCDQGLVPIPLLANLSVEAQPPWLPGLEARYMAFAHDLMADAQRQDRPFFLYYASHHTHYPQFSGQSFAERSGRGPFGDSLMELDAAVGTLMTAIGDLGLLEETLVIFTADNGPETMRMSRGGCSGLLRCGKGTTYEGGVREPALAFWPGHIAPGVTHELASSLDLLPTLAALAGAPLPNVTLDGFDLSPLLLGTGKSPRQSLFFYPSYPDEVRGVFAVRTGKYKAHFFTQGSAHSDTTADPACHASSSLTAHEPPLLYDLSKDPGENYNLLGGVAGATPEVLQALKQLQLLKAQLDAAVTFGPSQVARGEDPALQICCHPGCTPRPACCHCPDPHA
Ubiquitin carboxyl-terminal hydrolase 1 (Homo sapiens), sequence (O94782 whole entry, looked up): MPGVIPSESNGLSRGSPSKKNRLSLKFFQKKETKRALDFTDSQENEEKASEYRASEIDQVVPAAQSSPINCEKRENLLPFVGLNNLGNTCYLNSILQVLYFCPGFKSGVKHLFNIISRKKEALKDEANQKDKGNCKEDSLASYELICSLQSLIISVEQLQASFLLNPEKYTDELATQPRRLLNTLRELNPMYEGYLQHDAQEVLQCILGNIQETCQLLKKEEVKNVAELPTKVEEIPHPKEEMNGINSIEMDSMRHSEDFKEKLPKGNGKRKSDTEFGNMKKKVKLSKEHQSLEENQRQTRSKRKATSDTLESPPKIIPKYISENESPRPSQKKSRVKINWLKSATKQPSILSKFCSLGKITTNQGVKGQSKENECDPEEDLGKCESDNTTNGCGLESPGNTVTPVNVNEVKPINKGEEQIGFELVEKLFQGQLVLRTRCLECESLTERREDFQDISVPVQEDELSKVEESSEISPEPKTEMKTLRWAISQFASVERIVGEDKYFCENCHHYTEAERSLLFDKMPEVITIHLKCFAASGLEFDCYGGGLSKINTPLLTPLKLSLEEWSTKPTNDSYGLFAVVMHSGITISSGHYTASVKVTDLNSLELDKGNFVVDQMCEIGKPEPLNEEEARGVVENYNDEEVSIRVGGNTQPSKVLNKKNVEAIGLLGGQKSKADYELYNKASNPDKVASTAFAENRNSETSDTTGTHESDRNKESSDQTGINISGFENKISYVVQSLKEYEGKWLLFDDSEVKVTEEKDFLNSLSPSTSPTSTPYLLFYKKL
Bile acid receptor (Homo sapiens), sequence (Q96RI1 whole entry, looked up): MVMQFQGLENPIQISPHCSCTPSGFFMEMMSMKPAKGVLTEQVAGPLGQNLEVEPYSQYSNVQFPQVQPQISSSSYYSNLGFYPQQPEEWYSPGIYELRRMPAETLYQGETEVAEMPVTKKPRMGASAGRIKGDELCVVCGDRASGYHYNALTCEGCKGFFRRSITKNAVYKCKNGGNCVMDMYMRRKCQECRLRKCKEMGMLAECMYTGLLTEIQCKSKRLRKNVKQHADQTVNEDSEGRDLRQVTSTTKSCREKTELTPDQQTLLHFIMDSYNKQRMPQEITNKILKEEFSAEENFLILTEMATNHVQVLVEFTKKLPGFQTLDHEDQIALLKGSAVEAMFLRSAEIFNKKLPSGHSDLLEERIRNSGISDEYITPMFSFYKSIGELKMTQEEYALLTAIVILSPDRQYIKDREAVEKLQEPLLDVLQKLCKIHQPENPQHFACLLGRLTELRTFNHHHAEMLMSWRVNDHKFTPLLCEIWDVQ

Oc1cc2c(c(Cl)c1O)CCNCC2c1ccccc1 (stereo not drawn)
inactive: outcome [1] | Potency [2] | Potency [3] | Potency [4] | Potency [5]

NC(N)=[N+]1CCc2ccccc2C1
inactive: outcome [6] | outcome [7] | outcome [1] | Potency [2] | Potency [3] | Potency [4] | Potency [5]

Cn1ncc(S(=O)(=O)Cc2ccccc2)c(Br)c1=O
inactive: outcome [1] | Potency [2] | Potency [3] | Potency [4] | Potency [5]

NCC1OC(O[C@H]2[C@H](O)[C@@H](OC3C(O)C(N)CC(N)C3OC3OC(CO)C(O)C(O)C3N)O[C@@H]2CO)C(N)C(O)C1O (stereo partly drawn)
inactive: outcome [1] | Potency [8] | Potency [9] | Potency [2] | Potency [3] | Potency [4] | Potency [5]

CS(C)=O
inactive: activation [10] -2.1% | Potency [2] | Potency [3] | Potency [4] | Potency [5]

O=C(O)C1=CC(=C(c2ccc(O)c(C(=O)O)c2)c2ccc(O)c(C(=O)O)c2)C=CC1=O
inactive: outcome [6] | outcome [7] | outcome [1] | Potency [2] | Potency [3] | Potency [4] | Potency [5]

CN=c1nc(-c2ccccc2)n(-c2ccccc2)s1
inactive: outcome [6] | outcome [7] | outcome [1] | Potency [2] | Potency [3] | Potency [4] | Potency [5]

CN1C2CC(OC(=O)[C@H](CO)c3ccccc3)CC1C1OC12 (stereo partly drawn)
inactive: outcome [1] | Potency [8] | Potency [2] | Potency [3] | Potency [4] | Potency [5]

CCCn1c(=O)c2[nH]c(-c3ccc(OCC(=O)NCCN)cc3)nc2n(CCC)c1=O
inactive: outcome [6] | outcome [7] | outcome [1] | Potency [2] | Potency [3] | Potency [4] | Potency [5]

CC(C)Cn1c(=O)n(C)c(=O)c2[nH]cnc21
inactive: outcome [6] | outcome [7] | outcome [1] | Potency [2] | Potency [3] | Potency [4] | Potency [5]

CN(C)c1ccc(/C=C2\C(=O)Nc3ccccc32)cc1
inactive: outcome [1] | Potency [2] | Potency [3] | Potency [4] | Potency [5]

CN1CCc2cc(NC(=O)Nc3cccnc3)ccc21
inactive: outcome [6] | outcome [7] | outcome [1] | Potency [2] | Potency [3] | Potency [4] | Potency [5]

CCCCCCC(=O)OC1CC(C)(C)NC(C)(C)C1
inactive: outcome [1] | Potency [9] | Potency [2] | Potency [3] | Potency [4] | Potency [5]

N=C(N)SCCc1ccc(CCSC(=N)N)cc1
inactive: outcome [6] | outcome [7] | outcome [1] | Potency [2] | Potency [3] | Potency [4] | Potency [5]
